Compound activity deposited in PubChem by Paczesny and Yang Labs, IUPUI and University of Michigan.
Shown is part of a subset that was picked to be rich in hits.
ST2 inh: inhibitors of human ST2 (IL1RL1) binding to IL-33, primary screen, biochemical, AlphaLISA | Interleukin-1 receptor-like 1 (Homo sapiens), Q01638 | AlphaLISA ST2-Fc/biotin-IL-33 interaction, 1 h | inhibition, % for hits at 17 µM | 2.3% of 78,000 active | AID 1259354, 2018; in the data active means inhibition above about 30%
Target sequence (Q01638 whole entry, looked up): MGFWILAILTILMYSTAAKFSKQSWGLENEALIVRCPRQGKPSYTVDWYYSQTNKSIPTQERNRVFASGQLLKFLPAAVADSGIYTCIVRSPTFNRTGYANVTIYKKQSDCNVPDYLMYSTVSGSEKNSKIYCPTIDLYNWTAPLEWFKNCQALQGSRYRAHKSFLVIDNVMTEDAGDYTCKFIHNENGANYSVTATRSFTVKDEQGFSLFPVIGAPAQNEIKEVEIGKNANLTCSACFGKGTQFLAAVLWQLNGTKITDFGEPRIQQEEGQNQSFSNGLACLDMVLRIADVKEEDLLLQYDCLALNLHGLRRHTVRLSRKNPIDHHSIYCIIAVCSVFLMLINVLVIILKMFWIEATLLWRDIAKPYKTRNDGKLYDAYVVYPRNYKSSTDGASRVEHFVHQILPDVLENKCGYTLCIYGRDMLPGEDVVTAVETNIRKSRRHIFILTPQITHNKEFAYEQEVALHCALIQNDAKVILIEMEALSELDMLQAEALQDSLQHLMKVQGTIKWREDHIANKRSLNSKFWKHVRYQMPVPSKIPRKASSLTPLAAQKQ
Numbers without * were called inactive; i = inactive.

SMILES | ST2 inh
CN(C)/C(=C1/c2cc([N+](=O)[O-])ccc2-c2c1cc([N+](=O)[O-])cc2[N+](=O)[O-])N1CCOCC1 | 79%*
O=C(N[C@H]1CCN2C(=O)N(c3cccc(C(F)(F)F)c3)C(=O)[C@@H]2C1)c1ccncc1 | 56%*
O=C1NC(=Nc2ccccc2Cl)S/C1=C/c1cc2c(cc1Cl)OCO2 | 31%*
COc1ccc(NC(=O)c2noc3c2CCCCC3)cc1 | i
CC(=O)C1=NN(c2ccccc2)C2C(=O)N(c3ccc(C)cc3)C(=O)C12 (stereo not drawn) | i
Cn1ccnc1CCC1CCCCN1C(=O)NCc1cccc(F)c1 (stereo not drawn) | i
Cc1ccc(N(C(=O)C(C)C)C2C=CS(=O)(=O)C2)cc1C (stereo not drawn) | i
CCOC(=O)C1CCCN(C(=O)c2cc3c(=O)n4ccccc4nc3n2C)C1 (stereo not drawn) | i
CCCOc1ccc(C(=O)Nc2cc(-c3nc4ncccc4o3)ccc2C)cc1 | i
CCS(=O)(=O)N1CCN(c2ccc([N+](=O)[O-])c(NCc3cccnc3)c2)CC1 | i
CCc1ccc(NC(=O)C2Cc3ccccc3C(=O)O2)cc1 (stereo not drawn) | i
CCOC(=O)c1c(NC(=O)CN2C(=O)CC(C)Sc3ccccc32)sc2c1CCCCC2 (stereo not drawn) | i
O=C(NCc1ccccc1)NS(=O)(=O)c1ccccc1Cl | i
CCc1cnc(N2CC[C@@H](c3ccc4ccccc4c3)[C@H](O)C2)nc1 | i
O=C(Nc1nc(-c2cccs2)cs1)c1cc2ccccc2oc1=O | i
CCC(Sc1nc(C)cc(C)n1)C(=O)Nc1cc(C)on1 (stereo not drawn) | i
Cc1ccc(C2c3nc[nH]c3CCN2Cc2cc(C)ccc2O)cc1 (stereo not drawn) | i
CC(=O)Nc1ccc(OCC(=O)Nc2c(C)cccc2C)cc1 | i
COc1ccccc1NS(=O)(=O)c1ccc2[nH]c(=O)sc2c1 | i
Cc1ccc2ncnc(Nc3ccccc3Cl)c2c1 | i
CC12C(=O)N(c3cccc(O)c3)C(=O)C1C1C=CC2C1 (stereo not drawn) | i
Cc1nnsc1CN(C)C(=O)CCC(=O)NC1CCCC1 | 97%*
COc1ccc(N2C(=O)C3C4C=CC(C4)C3C2=O)cc1OC (stereo not drawn) | i
COCCN(CCOC)CC[C@@H]1CC[C@H](O)[C@@H](C(=O)Nc2ccccc2)O1 | 38%*
O=C(O)c1cc2c3c(c1)C1C=CCC1C(c1ccccc1F)N3CC1CC=CC21 (stereo not drawn) | i
SMILES | ST2 inh
COc1ccc(/C=C(\C#N)c2nc(-c3ccc(C)cc3)cs2)cc1 | 60%*
CCS(=O)(=O)N1CCN(c2c(Cl)cccc2[N+](=O)[O-])CC1 | i
Cc1ccc(NC(=O)CC(=O)N(C)Cc2cn[nH]c2-c2ccc(F)cc2)c(C)c1 | i
O=C1C[C@H]2CC[C@@H](CN1)N2C(=O)Cn1nnc2ccccc2c1=O | i
Cc1cc(O)c(C=Nc2cccc(C(=O)O)c2)c(C)c1Cl | i
CC1CCN([C@@H]2[C@H](O)[C@H](CO)O[C@@H]2CNC(=O)c2cccs2)CC1 | i
Cc1cccc(C(C(=O)NCCc2sccc2C)N(C)C)c1 (stereo not drawn) | i
N#Cc1nc(COc2ccccc2)oc1NCc1ccc(F)cc1 | 34%*
c1ccc(CN2CCN(Cc3ccccc3)C2c2ccco2)cc1 | i
Cc1ccccc1C(=O)Nc1ccc2nc(SCC(=O)N3CCOCC3)sc2c1 | i
CCCOCCOC(=O)C1=C(C)NC2=C(C(=O)C(C(=O)OC)C(C)C2)C1c1cccc(Cl)c1 (stereo not drawn) | i
C=C(C)COc1ccc2cc(-c3nc4ccccc4s3)c(=O)oc2c1 | i
Cc1ccc(-c2cn[nH]c2C2CCCN(C(=O)c3n[nH]c4c3CCC4)C2)cc1 (stereo not drawn) | i
Cc1ccc(C=Nc2ccc(Br)cc2)cc1 | i
COc1ccc2cc3cc(C(=O)Nc4ccc(OC)c(OC)c4)oc3nc2c1 | i
O=C(CN1C(=O)S/C(=C/c2ccccc2)C1=O)Nc1ccccc1Cl | i
CCOC(=O)C(C)(C)Sc1nc2c(c(=O)n1-c1ccc(Br)cc1)SCC2 | i
COCCNC(=O)c1cc2cc3cc(OC)ccc3nc2s1 | i
Cc1cccn2c(=O)c3cc(C(=O)Nc4ccccc4C#N)sc3nc12 | i
Cc1cc(N2CCCCC2)nc(N2CCN(S(=O)(=O)c3ccc(F)cc3)CC2)n1 | i
